Assay results from the supplement of paper PMC6992640.

Tested on: WHIM30 (cells of a triple-negative basal-like breast cancer xenograft)
Assay: cell viability of combination (% of vehicle); higher = less cytotoxic
Conditions: 1 µM; 72 h; partner dose: 10 nM
Method: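 PDX cells were treated for 72 h with each drug at 1 µM plus carfilzomib (10 nM; 100 nM for WHIM2). Luciferase viability is expressed as percent of vehicle.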

Row | SMILES | cell viability of combination
1 | CSc1ccc2c(c1)N(CCC1CCCCN1C)c1ccccc1S2.Cl (stereo not given) [Thioridazine HCl] + CC(C)C[C@H](NC(=O)[C@H](CCc1ccccc1)NC(=O)CN1CCOCC1)C(=O)N[C@@H](Cc1ccccc1)C(=O)N[C@@H](CC(C)C)C(=O)[C@@]1(C)CO1 [Carfilzomib] | 17.7
2 | COc1ncc(-c2ccc3nccc(-c4ccnnc4)c3c2)cc1NS(=O)(=O)c1ccc(F)cc1F + CC(C)C[C@H](NC(=O)[C@H](CCc1ccccc1)NC(=O)CN1CCOCC1)C(=O)N[C@@H](Cc1ccccc1)C(=O)N[C@@H](CC(C)C)C(=O)[C@@]1(C)CO1 [Carfilzomib] | 8.27
3 | C=C1C(=CC=C2CCCC3(C)C2CCC3C(C)C=CC(C)C(C)C)CC(O)CC1O (stereo not given) [Doxercalciferol] + CC(C)C[C@H](NC(=O)[C@H](CCc1ccccc1)NC(=O)CN1CCOCC1)C(=O)N[C@@H](Cc1ccccc1)C(=O)N[C@@H](CC(C)C)C(=O)[C@@]1(C)CO1 [Carfilzomib] | 17
4 | COc1cc(C(=O)NS(=O)(=O)c2ccccc2C)ccc1Cc1cn(C)c2ccc(NC(=O)OC3CCCC3)cc12 [Zafirlukast] + CC(C)C[C@H](NC(=O)[C@H](CCc1ccccc1)NC(=O)CN1CCOCC1)C(=O)N[C@@H](Cc1ccccc1)C(=O)N[C@@H](CC(C)C)C(=O)[C@@]1(C)CO1 [Carfilzomib] | 17.9
5 | COc1cccc2c1C(=O)c1c(O)c3c(c(O)c1C2=O)CC(O)(C(=O)CO)CC3OC1CC(N)C(O)C(C)O1.Cl (stereo not given) [Doxorubicin (Adriamycin) HCl] + CC(C)C[C@H](NC(=O)[C@H](CCc1ccccc1)NC(=O)CN1CCOCC1)C(=O)N[C@@H](Cc1ccccc1)C(=O)N[C@@H](CC(C)C)C(=O)[C@@]1(C)CO1 [Carfilzomib] | 7.61
6 | CCOC(=O)c1c(CSc2ccccc2)n(C)c2cc(Br)c(O)c(CN(C)C)c12.Cl [Arbidol HCl] + CC(C)C[C@H](NC(=O)[C@H](CCc1ccccc1)NC(=O)CN1CCOCC1)C(=O)N[C@@H](Cc1ccccc1)C(=O)N[C@@H](CC(C)C)C(=O)[C@@]1(C)CO1 [Carfilzomib] | 22
7 | Cl.Cl.O=C1c2c(O)ccc(O)c2C(=O)c2c(NCCNCCO)ccc(NCCNCCO)c21 [Mitoxantrone HCl] + CC(C)C[C@H](NC(=O)[C@H](CCc1ccccc1)NC(=O)CN1CCOCC1)C(=O)N[C@@H](Cc1ccccc1)C(=O)N[C@@H](CC(C)C)C(=O)[C@@]1(C)CO1 [Carfilzomib] | 5.21
8 | COc1cc(Nc2ncc(F)c(Nc3ccc4c(n3)N(COP(=O)(O)O)C(=O)C(C)(C)O4)n2)cc(OC)c1OC [Fostamatinib (R788)] + CC(C)C[C@H](NC(=O)[C@H](CCc1ccccc1)NC(=O)CN1CCOCC1)C(=O)N[C@@H](Cc1ccccc1)C(=O)N[C@@H](CC(C)C)C(=O)[C@@]1(C)CO1 [Carfilzomib] | 16.9
9 | COC1=C(OC)C(=O)C(CCCCCCCCCCO)=C(C)C1=O [Idebenone] + CC(C)C[C@H](NC(=O)[C@H](CCc1ccccc1)NC(=O)CN1CCOCC1)C(=O)N[C@@H](Cc1ccccc1)C(=O)N[C@@H](CC(C)C)C(=O)[C@@]1(C)CO1 [Carfilzomib] | 17.5
10 | O=C(O)c1cc(O)c(O)c(O)c1 [Gallic acid] + CC(C)C[C@H](NC(=O)[C@H](CCc1ccccc1)NC(=O)CN1CCOCC1)C(=O)N[C@@H](Cc1ccccc1)C(=O)N[C@@H](CC(C)C)C(=O)[C@@]1(C)CO1 [Carfilzomib] | 16.3
11 | CNC(=O)c1cc(Oc2ccc(NC(=O)Nc3ccc(Cl)c(C(F)(F)F)c3)cc2)ccn1 [Sorafenib] + CC(C)C[C@H](NC(=O)[C@H](CCc1ccccc1)NC(=O)CN1CCOCC1)C(=O)N[C@@H](Cc1ccccc1)C(=O)N[C@@H](CC(C)C)C(=O)[C@@]1(C)CO1 [Carfilzomib] | 18
12 | Clc1ccc(CSC(Cn2ccnc2)c2ccc(Cl)cc2Cl)cc1.O=[N+]([O-])O (stereo not given) [Sulconazole Nitrate] + CC(C)C[C@H](NC(=O)[C@H](CCc1ccccc1)NC(=O)CN1CCOCC1)C(=O)N[C@@H](Cc1ccccc1)C(=O)N[C@@H](CC(C)C)C(=O)[C@@]1(C)CO1 [Carfilzomib] | 14.2
13 | Cc1nc(NC(=O)N2CCCC2C(N)=O)sc1-c1ccnc(C(C)(C)C(F)(F)F)c1 (stereo not given) + CC(C)C[C@H](NC(=O)[C@H](CCc1ccccc1)NC(=O)CN1CCOCC1)C(=O)N[C@@H](Cc1ccccc1)C(=O)N[C@@H](CC(C)C)C(=O)[C@@]1(C)CO1 [Carfilzomib] | 20
14 | COCCn1c2c([n+](Cc3cnccn3)c1C)C(=O)c1ccccc1C2=O.[Br-] + CC(C)C[C@H](NC(=O)[C@H](CCc1ccccc1)NC(=O)CN1CCOCC1)C(=O)N[C@@H](Cc1ccccc1)C(=O)N[C@@H](CC(C)C)C(=O)[C@@]1(C)CO1 [Carfilzomib] | 6.3
15 | Cc1cccc(CN2CCN(C(c3ccccc3)c3ccc(Cl)cc3)CC2)c1.Cl.Cl (stereo not given) [Meclizine 2HCl] + CC(C)C[C@H](NC(=O)[C@H](CCc1ccccc1)NC(=O)CN1CCOCC1)C(=O)N[C@@H](Cc1ccccc1)C(=O)N[C@@H](CC(C)C)C(=O)[C@@]1(C)CO1 [Carfilzomib] | 11.7
16 | CCCCc1oc2ccc(NS(C)(=O)=O)cc2c1C(=O)c1ccc(OCCCN(CCCC)CCCC)cc1.Cl [Dronedarone HCl] + CC(C)C[C@H](NC(=O)[C@H](CCc1ccccc1)NC(=O)CN1CCOCC1)C(=O)N[C@@H](Cc1ccccc1)C(=O)N[C@@H](CC(C)C)C(=O)[C@@]1(C)CO1 [Carfilzomib] | 12.7
17 | CC(C)c1nc(CN(C)C(=O)NC(C(=O)NC(Cc2ccccc2)CC(O)C(Cc2ccccc2)NC(=O)OCc2cncs2)C(C)C)cs1 (stereo not given) [Ritonavir] + CC(C)C[C@H](NC(=O)[C@H](CCc1ccccc1)NC(=O)CN1CCOCC1)C(=O)N[C@@H](Cc1ccccc1)C(=O)N[C@@H](CC(C)C)C(=O)[C@@]1(C)CO1 [Carfilzomib] | 27.3
18 | CN(C(=O)CN(CCO)CC(=O)N(C)C(C)(C)Cc1ccccc1)C(C)(C)Cc1ccccc1 [Oxethazaine] + CC(C)C[C@H](NC(=O)[C@H](CCc1ccccc1)NC(=O)CN1CCOCC1)C(=O)N[C@@H](Cc1ccccc1)C(=O)N[C@@H](CC(C)C)C(=O)[C@@]1(C)CO1 [Carfilzomib] | 20.8
19 | CCCSc1nc(NC2CC2c2ccc(F)c(F)c2)c2nnn(C3CC(OCCO)C(O)C3O)c2n1 (stereo not given) [Ticagrelor] + CC(C)C[C@H](NC(=O)[C@H](CCc1ccccc1)NC(=O)CN1CCOCC1)C(=O)N[C@@H](Cc1ccccc1)C(=O)N[C@@H](CC(C)C)C(=O)[C@@]1(C)CO1 [Carfilzomib] | 14.4
20 | COc1cc2c(Oc3ccc4[nH]c(C)cc4c3F)ncnc2cc1OCCCN1CCCC1 [Cediranib (AZD217)] + CC(C)C[C@H](NC(=O)[C@H](CCc1ccccc1)NC(=O)CN1CCOCC1)C(=O)N[C@@H](Cc1ccccc1)C(=O)N[C@@H](CC(C)C)C(=O)[C@@]1(C)CO1 [Carfilzomib] | 11.6
